This passage reports Potency and outcome results from PubChem BioAssay (Tox21).

Where “and” joins values, the source holds several entries; their conditions need not be identical. Equal values may be shown once. Records with an inconclusive call do not appear. Where a structure was tested more than once in an assay, its records may differ in their call. Calls of active or inactive are those of the source. Unless noted, calls come from the whole dose curve; as a rule, active = well fitted curve in the direction sought with a large enough effect in the repeat runs; inconclusive = weak or mixed curves; inactive = no such curve, though single readings can be large; an effect the other way counts as inactive or inconclusive.

Experiment [1] in a line: qHTS assay to identify small molecule antagonists of the glucocorticoid receptor (GR) signaling pathway - cell viability counter screen (AID 720693). Note: nearly all actives have a fitted effect of over 55% in size. Note: potency is the fitted concentration of half-maximal effect.
Experiment [2] is described as follows: qHTS assay for identifying genotoxic compounds that show differential cytotoxicity against isogenic chicken DT40 cell lines with known DNA damage response pathways - wild type cell line (AID 743012). Note: nearly all actives have a fitted effect of over 60% in size. Note: potency is the fitted concentration of half-maximal effect. An outline of the steps: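 First, wild type DT40 cells were plated at 300 per well and equilibrated about 0.5 h at 37 C/5% CO2. Next, compounds in DMSO were added and exposure lasted 40 h. Finally, CellTiter-Glo was added for 30 min at room temperature and luminescence recorded.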

Experiment [3] is described as follows: qHTS assay for identifying genotoxic compounds that show differential cytotoxicity against isogenic chicken DT40 cell lines with known DNA damage response pathways - Rev3 mutant cell line (AID 743014). Note: nearly all actives have a fitted effect of over 55% in size. Note: potency is the fitted concentration of half-maximal effect.
A short description of experiment [4]: qHTS assay for identifying genotoxic compounds that show differential cytotoxicity against isogenic chicken DT40 cell lines with known DNA damage response pathways - Rad54/Ku70 mutant cell line (AID 743015). Note: nearly all actives have a fitted effect of over 60% in size. Note: potency is the fitted concentration of half-maximal effect.
The nature of experiment [5]: qHTS assay to identify small molecule antagonists of the androgen receptor (AR) signaling pathway - cell viability counter screen (AID 743033; note: nearly all actives have a fitted effect of over 45% in size; note: potency is the fitted concentration of half-maximal effect).
The nature of experiment [6]: qHTS assay to identify small molecule antagonists of the androgen receptor (AR) signaling pathway using the MDA cell line - cell viability counter screen (AID 743041; note: nearly all actives have a fitted effect of over 45% in size). Put shortly: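 Viability counter screen run alongside the AR antagonist reporter: cells seeded 5 h before compound, R1881 added, 16 h incubation at 37C without CO2, fluorescent CellTiter-Fluor signal quantified.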

Experiment [7] concerns the target Androgen receptor (Homo sapiens) (UniProt P10275). The experiment in a line: qHTS assay to identify small molecule antagonists of the androgen receptor (AR) signaling pathway (AID 743035; active = well fitted inhibition curve with a large enough effect in the signal ratio in the repeat runs, not every such curve was filed as active; the % refers to the signal ratio; note: potency is the fitted concentration of half-maximal effect). Put shortly: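 Beta-lactamase FRET read (2 h RT incubation with LiveBLAzer B/G) following 16 h of compound plus R1881 treatment of AR-UAS-bla HEK293 cells, which had been pre-incubated 4 h at 37C.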

The target is the same in experiment [8]. The experiment can be described thus: qHTS assay to identify small molecule agonists of the androgen receptor (AR) signaling pathway (AID 743036; active = well fitted activation curve with a large enough effect in the signal ratio in the repeat runs, with a control signal flat, not every such curve was filed as active; the % refers to the signal ratio). An outline of the steps: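 Reporter line: GeneBLAzer AR-UAS-bla-GripTite (HEK293). Steps: plate cells, 4 h rest, add compounds, 16 h at 37C, add LiveBLAzer B/G substrate, 2 h at RT, read fluorescence.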
For experiment [9] the target is unchanged. The experiment can be described thus: qHTS assay to identify small molecule agonists of the androgen receptor (AR) signaling pathway using the MDA cell line (AID 743040; note: nearly all actives have a fitted effect of over 20% in size). Put shortly:
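Luminescence from ONE-Glo, read after 30 min at room temperature, reflects MMTV-driven luciferase in MDA-kb2 cells (AR- and GR-responsive). Treatment lasted 16 h at 37C, 0% CO2.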

For experiment [10] the target is unchanged. The experiment in a line: qHTS assay to identify small molecule antagonists of the androgen receptor (AR) signaling pathway using the MDA cell line (AID 743042; note: nearly all actives have a fitted effect of over 55% in size; note: potency is the fitted concentration of half-maximal effect). An outline of the steps: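 MDA-kb2 cells (human breast carcinoma, stably carrying an MMTV-luciferase reporter responsive to AR and GR) were plated at 3,000 cells/well and preincubated 5 hr at 37C, then given compound plus R1881 agonist for 16 h. ONE-Glo luminescence was read.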

Chain of Androgen receptor (Homo sapiens) (P10275 whole entry, looked up): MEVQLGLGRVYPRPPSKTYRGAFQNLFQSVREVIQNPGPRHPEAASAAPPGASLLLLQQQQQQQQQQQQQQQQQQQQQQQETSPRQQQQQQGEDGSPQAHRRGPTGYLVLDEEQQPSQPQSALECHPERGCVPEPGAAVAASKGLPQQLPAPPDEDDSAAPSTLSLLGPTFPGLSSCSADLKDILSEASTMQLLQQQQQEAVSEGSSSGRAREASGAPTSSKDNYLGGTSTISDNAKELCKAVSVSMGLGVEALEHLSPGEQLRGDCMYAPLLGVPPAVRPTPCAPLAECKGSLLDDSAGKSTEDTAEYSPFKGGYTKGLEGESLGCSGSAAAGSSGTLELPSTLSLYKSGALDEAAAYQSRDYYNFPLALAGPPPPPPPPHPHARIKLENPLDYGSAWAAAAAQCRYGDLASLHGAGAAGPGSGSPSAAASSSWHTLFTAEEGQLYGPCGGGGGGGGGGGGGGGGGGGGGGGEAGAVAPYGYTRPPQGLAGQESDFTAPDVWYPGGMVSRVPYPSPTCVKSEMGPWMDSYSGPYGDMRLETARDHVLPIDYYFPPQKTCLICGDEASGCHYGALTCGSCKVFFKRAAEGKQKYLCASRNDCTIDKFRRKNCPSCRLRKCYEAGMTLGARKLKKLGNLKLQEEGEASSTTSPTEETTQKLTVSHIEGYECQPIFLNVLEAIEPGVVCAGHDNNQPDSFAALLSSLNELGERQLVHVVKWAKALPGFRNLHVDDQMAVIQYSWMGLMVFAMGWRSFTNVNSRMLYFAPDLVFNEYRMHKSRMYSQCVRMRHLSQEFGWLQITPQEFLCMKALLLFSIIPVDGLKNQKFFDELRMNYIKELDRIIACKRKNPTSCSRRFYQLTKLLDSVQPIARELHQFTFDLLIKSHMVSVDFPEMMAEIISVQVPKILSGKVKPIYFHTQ

In the case of `CC(C)(C)C(=O)C(=O)O`, the Potency result in experiment [1], in [2], in experiment [3], in experiment [4], in experiment [5] and in [6] was “inactive” in each case.

As to `CN1CCCC(n2nc(Cc3ccc(Cl)cc3)c3ccccc3c2=O)CC1` (stereo not drawn), the Potency result in experiment [1] and in experiment [5] was “inactive” in each case. Further, the results for the Potency in experiment [2], in experiment [3] and in experiment [4] were 11.9 µM (active), 21.1 µM (active) and 16.8 µM (active), respectively.

Consider `CC(CO)CO`, for which the Potency result in [1], in experiment [2], in [3], in [4], in experiment [5] and in experiment [6] was “inactive” in each case.

Consider `Oc1ccc(Cl)c2cccnc12`, for which, in experiment [1], the Potency entry was “inactive”. The Potency in experiment [2] is 2.98 µM (active); in experiment [3], 4.22 µM (active); in experiment [4] it was 6.68 µM (active); in experiment [5], 13.4 µM (active); in experiment [7], 19 µM (active); in experiment [10] it was 9.44 µM (active). For the same compound, the result in experiment [8] and in experiment [9] was inactive.

For the compound `C1COC1`, the Potency result in experiment [1], in experiment [2], in experiment [3], in experiment [4], in experiment [5] and in [7] was “inactive” throughout. The Potency result in experiment [6] and in experiment [10] was “inactive” in each case. Also, the result in experiment [8] was inactive.

Regarding `CCN(CC)CCNC(=O)COc1ccc(OC)cc1`, the Potency entry in [1], in experiment [2], in [3], in experiment [4], in [5] and in experiment [6] was “inactive” each time.

For `O=C(/C=C/c1ccccc1)OCCc1ccccc1`, the Potency result in experiment [1], in experiment [2], in [3], in experiment [4], in experiment [5] and in [7] was “inactive” throughout. Further, the Potency entry in experiment [6] and in experiment [10] was “inactive” throughout. Moreover, the compound was classed as inactive in [8] and in experiment [9].

Consider `C[C@]1(Cn2ccnn2)[C@H](C(=O)O)N2C(=O)C[C@H]2S1(=O)=O`, for which the Potency result in experiment [1], in [2], in experiment [3], in [4], in [5] and in experiment [6] was “inactive” in each case.

`Cc1cc(C)cc(N)c1`: the Potency entry in [1], in experiment [2], in [3], in experiment [4], in experiment [5] and in experiment [7] was “inactive” throughout. For the same compound, the Potency result in [6] and in experiment [10] was “inactive” each time. For the same compound, the compound was classed as inactive in experiment [8] and in [9].

For `C=C1CCC2CC1C2(C)C` (stereo not drawn), the Potency entry in [1], in experiment [2], in [3], in experiment [4], in [5] and in [6] was “inactive” each time.

On to `O[C@@H]1CO[C@H]2[C@@H]1OC[C@@H]2O`, for which the Potency entry in experiment [1], in experiment [2], in experiment [3], in experiment [4], in experiment [5] and in experiment [6] was “inactive” in each case.

For the compound `CC1(C)[C@@H](OC(=O)CCC(=O)O)CC[C@]2(C)[C@H]3C(=O)C=C4[C@@H]5C[C@@](C)(C(=O)O)CC[C@]5(C)CC[C@@]4(C)[C@]3(C)CC[C@@H]12`, the Potency entry in [1], in [2], in experiment [3], in [4] and in experiment [6] was “inactive” throughout.

With `NCCNCCO`, the Potency entry in [1], in [2], in experiment [3], in experiment [4], in experiment [5] and in experiment [6] was “inactive” each time.

Consider `O=c1[nH]ncc2ccccc12`, for which the Potency entry in experiment [1], in experiment [2], in [3], in [4] and in experiment [6] was “inactive” in each case.

`C/C=C\C/C=C/CCCCCCCCOC(C)=O`: the Potency entry in experiment [1] and in [6] was “inactive” in each case. Further, the results for the Potency in experiment [2], in [3] and in experiment [4] were 27.3 µM (active), 27.3 µM (active) and 24.3 µM (active), respectively.

Regarding `CC(C)c1nc(CN(C)C(=O)N[C@H](C(=O)N[C@@H](Cc2ccccc2)C[C@H](O)[C@H](Cc2ccccc2)NC(=O)OCc2cncs2)C(C)C)cs1`, the Potency result in [1], in [3], in experiment [5] and in experiment [6] was “inactive” in each case. Further, the Potency result in experiment [2] was “inactive and 23.7 µM (active)”; in experiment [4], 23.7 µM (active).

As for `COc1ccccc1N1CCN(CCCCNC(=O)c2ccc(-c3ccc(C(C)=O)cc3)cc2)CC1`, the Potency result in experiment [1], in [2], in experiment [3] and in experiment [5] was “inactive” each time.

Turning to `CN1C(=O)OC(C)(C)C1=O`, the Potency result in experiment [1], in experiment [2], in experiment [3], in experiment [4], in [5] and in experiment [6] was “inactive” each time.

For the compound `CCC(C)COC(=O)CC(C)C` (stereo not drawn), the Potency result in experiment [1] and in experiment [6] was “inactive” in each case. Further, the Potency was 68.6 µM (active) in [2], 61.1 µM (active) in [3] and 61.1 µM (active) in experiment [4].

For the compound `CCOC(=O)OC(C)OC(=O)[C@@H]1N2C(=O)[C@@H](NC(=O)[C@H](N)c3ccccc3)[C@H]2SC1(C)C` (stereo partly drawn), the Potency entry in [1], in experiment [2], in [3], in experiment [4] and in [6] was “inactive” in each case.

For the compound `O=C1NCCN1CCO`, the Potency entry in experiment [1], in experiment [2], in [3], in experiment [4], in experiment [5] and in experiment [6] was “inactive” throughout.

As for `CCOC(C)=O`, the Potency entry in experiment [1], in experiment [2], in experiment [3], in experiment [4], in experiment [5] and in experiment [6] was “inactive” throughout.

In the case of `CCC=CC#N`, the Potency entry in experiment [1], in [2], in experiment [3], in experiment [4], in [5] and in [6] was “inactive” each time.

Turning to `CC(C)C[C@H](NC(=O)[C@H](CCc1ccccc1)NC(=O)CN1CCOCC1)C(=O)N[C@@H](Cc1ccccc1)C(=O)N[C@@H](CC(C)C)C(=O)[C@@]1(C)CO1`, the Potency in experiment [1] was 5.35 µM (active); in [2], 0.0119 µM (active); in [3] it was 0.0168 µM (active); in [4] it was 0.0119 µM (active). In [6], the Potency entry was “inactive”.

Regarding `CCn1cc(C(=O)O)c(=O)c2cc(F)c(N3CCNCC3)cc21`, the Potency entry in [1], in experiment [2], in experiment [3], in experiment [4], in experiment [5] and in experiment [6] was “inactive” in each case.

As to `CC(=O)c1ccc([N+](=O)[O-])cc1`, the Potency result in [1], in experiment [2], in experiment [3], in experiment [4], in experiment [5] and in experiment [6] was “inactive” throughout.

As for `CC=C(Cl)Cl`, the Potency entry in experiment [1], in experiment [2], in experiment [3], in experiment [4], in experiment [5] and in experiment [6] was “inactive” throughout.

Consider `CCCCCCCCN`, for which the Potency entry in experiment [1], in [2], in [3], in experiment [4], in experiment [5] and in experiment [6] was “inactive” each time.
